± gives the standard deviation of the averaged measurements.
Assays:
Conditions in all cases: concentration: 10 µM; 24 h
[1] = test system: HCC1569; experiment: cell number relative to DMSO (% of DMSO); higher = more cells (less growth inhibition / toxicity)
Outline: (§1)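 HCC1569 and TDF cells were seeded at 800 per well in 384-well plates in RPMI with 10% FBS and treated with compounds at 10 µM for 24 h at 37 °C, in triplicate. After fixation in 3.7% formaldehyde, cells were stained with a rabbit anti-H1.0 antibody, an AlexaFluor 647 secondary and DAPI, and six fields per well were imaged at ×10. H1.0 nuclear intensity or cell number is given as percent of the plate control, using the median of replicates, with HCC1569 values smoothed for positional effects.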

[2] = test system: TDF; experiment: as above
Outline: as §1

[3] = test system: TDF; experiment: H1.0 immunofluorescence intensity relative to DMSO (% of DMSO); higher = stronger H1.0 induction, active = 120 or more
Outline: as §1

[4] = test system: HCC1569; experiment: H1.0 immunofluorescence intensity relative to DMSO (% of DMSO); higher = stronger H1.0 induction, active = 140 or more
Outline: as §1
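For H1.0 immunofluorescence intensity relative to DMSO in this document: TDF is a line of transformed human dermal fibroblasts of mesenchymal origin.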
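For cell number relative to DMSO in this document: TDF denotes transformed human dermal fibroblasts of mesenchymal origin.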

| SMILES | cell number [1] | cell number [2] | H1.0 immunofluorescence intensity [3] | H1.0 immunofluorescence intensity [4] |
| --- | --- | --- | --- | --- |
| O=C(O)c1cccnc1C(=O)O [Quinolinic acid] | 106 | 102 | 90.7 (inactive) | 99.9 (inactive) |
| CCCCCC=CCC=CCCCCCCCC(=O)O [Linoleic acid] | 102 | 101 | 105 (inactive) | 99.3 (inactive) |
| CCc1nn(CCCN2CCN(c3cccc(Cl)c3)CC2)c(=O)n1CCOc1ccccc1 | 92.2 | 95 | 95.3 (inactive) | 122 (inactive) |
| Clc1ccc2c(c1)CCc1cccnc1C2=C1CCNCC1 [Desloratadine] | 98.1 | 102 | 109 (inactive) | 108 (inactive) |
| CCCCCC(O)C=CC1C(O)CC2CC(=CCCCC(=O)O)CC21 (centres undefined) [Carbacyclin] | 103 | 99.1 | 94.8 (inactive) | 100 (inactive) |
| CCOC(=O)[C@H](CCc1ccccc1)N[C@@H](C)C(=O)N1CCC[C@H]1C(=O)O.O=C(O)C=CC(=O)O | 102 | 99.6 | 91 (inactive) | 100 (inactive) |
| COc1cc2nc(N3CCN(C(=O)C4CCCO4)CC3)nc(N)c2cc1OC.Cl (centres undefined) [Terazosin hydrochloride] | 100 | 95.1 | 92.6 (inactive) | 102 (inactive) |
| CC(=O)OCC(=O)[C@@]1(O)CC[C@H]2[C@@H]3CCC4=CC(=O)C=C[C@]4(C)[C@H]3[C@@H](O)C[C@@]21C | 99.3 | 103 | 93.1 (inactive) | 101 (inactive) |
| CC(C)NNC(=O)c1ccncc1 [Iproniazid] | 104 | 103 | 100 (inactive) | 112 (inactive) |
| CCN(CCO)CCCC(C)Nc1ccnc2cc(Cl)ccc12.O=S(=O)(O)O (centres undefined) | 99 | 91.2 | 102 (inactive) | 95.7 (inactive) |
| Cc1cc2ncc(-c3ccccc3)nc2cc1C | 100 | 97.9 | 96 (inactive) | 112 (inactive) |
| O=[N+]([O-])c1cccc2cn[nH]c12 [7-Nitroindazole] | 105 | 109 | 90.5 (inactive) | 92.6 (inactive) |
| NC(CCC(=O)NC(CSN=O)C(=O)NCC(=O)O)C(=O)O (centres undefined) [S-Nitrosoglutathione] | 104 | 102 | 88.7 (inactive) | 90.2 (inactive) |
| COc1ccnc(CS(=O)c2nc3cc(OC(F)F)ccc3[n-]2)c1OC.O.[Na+] (centres undefined) | 104 | 92.8 | 95.7 (inactive) | 100 (inactive) |
| C[n+]1cccc(C(=O)O)c1.[Cl-] | 99.8 | 94 | 101 (inactive) | 92.9 (inactive) |
| COc1cc2ncn(-c3cc(OCc4ccccc4S(C)(=O)=O)c(C#N)s3)c2cc1OC [IKK-3 Inhibitor IX] | 85.9 | 109 | 84.2 (inactive) | 127 (inactive) |
| CCCCCC(O)C=CC=CC=CC(O)CC=CCCCC(=O)O [8(R),15(S)-DIHETE all trans] | 102 | 107 | 91.4 (inactive) | 98.4 (inactive) |
| Cc1[nH]c(C=C2C(=O)Nc3ccc(S(=O)(=O)Cc4c(Cl)cccc4Cl)cc32)c(C)c1C(=O)N1CCCC1CN1CCCC1 (centres undefined) | 75.3 | 22.8 | 133 (active) | 204 (active) |
| O=C(O)c1ccccc1C(=O)Nc1ccc(-c2ccccc2)cc1 [2-[([1,1'-biphenyl]-4-ylamino)carbonyl]benzoic acid] | 104 | 99.9 | 98.7 (inactive) | 95.6 (inactive) |
| O=C(C=Cc1ccc(O)c(O)c1)OC1CC(O)(C(=O)O)CC(O)C1O (centres undefined) [Chlorogenic acid] | 100 | 98.2 | 103 (inactive) | 100 (inactive) |
| Cl.c1ccc2c(CC3=NCCN3)cccc2c1 [Naphazoline hydrochloride] | 96.1 | 108 | 91.2 (inactive) | 90.2 (inactive) |
| O=c1c(-c2ccc(O)cc2)coc2cc(O)cc(O)c12 [Genistein] | 97.9 ± 4.4 | 99 ± 4.5 | 92.8 (inactive) | 97.6 (inactive) |
| CC(C)CC(NC(=O)C1OC1C(=O)O)C(=O)NCCCCN=C(N)N (centres undefined) | 99.92 ± 0.64 | 96.3 ± 6.9 | 97.7 (inactive) | 97.3 (inactive) |
| COc1cc(C(=O)OC2CC3CCC2(C)C3(C)C)ccc1O (centres undefined) [Tschimganine] | 101 | 103 | 99.6 (inactive) | 88.3 (inactive) |
| COc1cc2nc(N3CCN(C(=O)c4ccco4)CC3)nc(N)c2cc1OC.Cl [Prazosin hydrochloride] | 91.9 | 99.8 | 93.6 (inactive) | 106 (inactive) |
| CNCCCC1c2ccccc2C=Cc2ccccc21.Cl [Protriptyline hydrochloride] | 92.7 | 99.5 | 109 (inactive) | 117 (inactive) |

| SMILES | cell number [1] | cell number [2] | H1.0 immunofluorescence intensity [3] | H1.0 immunofluorescence intensity [4] |
| --- | --- | --- | --- | --- |
| CCCC(C(=O)OCCN(CC)CC)(c1ccccc1)c1ccccc1.Cl [SKF-525A hydrochloride] | 94 | 100 | 88.8 (inactive) | 102 (inactive) |
| COc1ccc2c(c1)c(C1=C(c3c[nH]c4ccccc34)C(=O)NC1=O)cn2CCCN(C)C | 83.9 | 99.3 | 98.6 (inactive) | 174 (active) |
| CCCCCCCCCCCCCC=CC(O)C(CO)NC(=O)CCCCCCC (centres undefined) [C8 Ceramide] | 102 | 99.5 | 101 (inactive) | 99.8 (inactive) |
| O=c1[nH]ccc2c(O)cccc12 [1,5-Isoquinolinediol] | 100 | 97.2 | 87.9 (inactive) | 91.6 (inactive) |
| COc1ccc(-c2ccc3c(N4CCOCC4)nc(N4CC(C)OC(C)C4)nc3n2)cc1CO (centres undefined) | 73 | 78.1 | 87.6 (inactive) | 164 (active) |
| C=CC1(C)CCC2C(=CCC3C(C)(C(=O)O)CCCC23C)C1 (stereo not drawn) [(4alpha,13alpha)-pimara-7,15-dien-18-oic acid] | 102 | 101 | 99 (inactive) | 86.6 (inactive) |
| COc1ccc(-n2[nH]c3c(cnc4ccccc43)c2=O)cc1 [2-(4-methoxyphenyl)-1H-pyrazolo[4,3-c]quinolin-3(2H)-one] | 103 | 87.8 | 98.5 (inactive) | 93.6 (inactive) |
| Cl.O=C(CNC(=O)c1cccc(C(F)(F)F)c1)N[C@@H]1CCN(Cc2ccc(Cl)cc2)C1 | 89.9 | 96.8 | 89.1 (inactive) | 134 (inactive) |
| CCn1c(-c2nonc2N)nc2c(C#CC(C)(C)O)ncc(OCC3CCCNC3)c21 (centres undefined) | 72.9 | 71.5 | 103 (inactive) | 120 (inactive) |
| CNC1CC2OC(C)(C1OC)n1c3ccccc3c3c4c(c5c6ccccc6n2c5c31)C(=O)NC4O (centres undefined) | 20.4 | 8.22 | 139 (active) | 121 (inactive) |
| CS(=O)(=O)CCNCc1nc(-c2ccc3ncnc(Nc4ccc(OCc5cccc(F)c5)c(Cl)c4)c3c2)cs1.Cl.Cl | 88.4 | 99.7 | 99.4 (inactive) | 136 (inactive) |
| C1CNCCN1.COc1cc(C(O)CO)ccc1O.COc1cc(C(O)CO)ccc1O (centres undefined) [MHPG piperazine] | 100 | 108 | 106 (inactive) | 93.6 (inactive) |
| Cl.N=C(N)c1ccccc1 [Benzamidine hydrochloride] | 100 | 103 | 94 (inactive) | 85.3 (inactive) |
| COc1cc(NS(C)(=O)=O)ccc1Nc1c2ccccc2nc2ccccc12.Cl [Amsacrine hydrochloride] | 67.8 | 32.3 | 152 (active) | 113 (inactive) |
| O=C(NOCC1CC1)c1ccc(F)c(F)c1Nc1ccc(I)cc1Cl | 77.6 | 71 | 93.3 (inactive) | 116 (inactive) |
| CC(CN1c2ccccc2Sc2ccccc21)N(C)C.Cl (centres undefined) [Promethazine.HCl] | 104 | 101 | 96.1 (inactive) | 121 (inactive) |
| COc1ccc(CC(N)C(=O)NC2C(CO)OC(n3cnc4c(N(C)C)ncnc43)C2O)cc1 (centres undefined) [Puromycin] | 24.1 ± 7.4 | 99.2 ± 15 | 94 (inactive) | 90.9 (inactive) |
| O=C(Nc1ccc(-c2cn[nH]c2)cc1)C1COc2ccccc2O1 (centres undefined) [Rho Kinase Inhibitor V] | 107 | 109 | 87.7 (inactive) | 101 (inactive) |
| CC1(NC(=O)CBr)CCC(C(C)(C)NCC(O)COc2cccc3[nH]ccc23)CC1 (racemic) | 95.8 | 98.3 | 93.2 (inactive) | 103 (inactive) |
| N#CC(=Cc1ccc(O)c(O)c1)C(=O)NCc1ccccc1 [Tyrphostin AG 490] | 94.5 | 107 | 88.7 (inactive) | 99.7 (inactive) |
| O=C1CSC(c2cccc(Br)c2)N1c1cc(Cl)ccc1O (centres undefined) | 102 | 96.5 | 94.8 (inactive) | 103 (inactive) |
| O=C(c1ccc(F)cc1)C1CCN(CCn2c(=O)[nH]c3ccccc3c2=O)CC1 [Ketanserin] | 101 | 105 | 91.7 (inactive) | 117 (inactive) |
| CCCCCCCCCCCCCCC(F)C(=O)O (centres undefined) [2-Fluoropalmitic acid] | 105 | 102 | 99.7 (inactive) | 104 (inactive) |
| Brc1c(NC2=NCCN2)ccc2nccnc12 | 103 | 102 | 90.2 (inactive) | 96.8 (inactive) |
| CC12CCc3occc3C1CCC13CC(=O)C(CCC12)C3 (centres undefined) [16-Oxocafestol] | 101 | 97.5 | 97.4 (inactive) | 98.5 (inactive) |

Source: the supplement of paper PMC7156485
